Source: PubChem BioAssay
SSB-PriA inh – inhibitors of Klebsiella pneumoniae PriA binding to SSB C-terminal tail, primary screen, biochemical, AlphaScreen; AID 1272365, 2023; 430,000 compounds, 0.6% hits; AlphaScreen SSBct-PriA binding, biotinylated peptide; inhibition, % at 33 µM; PriA–SSB C-terminal tail interaction (Klebsiella pneumoniae); in the data active = inhibition mostly above about 37%, no sharp cut-off; inactive = mostly below about 20%;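 note: plate controls were negative control peptide for no effect and reference peptide for full effect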
Mtb hypoxia rep – PubChem AID 1159583; M. tuberculosis hypoxia-regulated fluorescent reporter, fluorescence; fluorescence inhibition, % (no concentration beside the values); 300,000 compounds, 0.1% hits; in the data active = fluorescence inhibition mostly above about 23%, no sharp cut-off; inactive = mostly below about 17%
SARS 3CLpro inh-1 – SARS-CoV 3CLpro protease inhibitors, primary screen, biochemical, quenched FRET | Replicase polyprotein 1ab (Severe acute respiratory syndrome coronavirus), P0C6X7 | recombinant SARS-CoV 3CLpro, quenched FRET peptide cleavage | inhibition, % at 6 µM | 290,000 compounds, 0.14% hits; in the data active = inhibition above about 12%
VHR inh abs – VHR1 phosphatase inhibitors, primary screen, biochemical, absorbance, uHTS. Dual specificity protein phosphatase 3 (Homo sapiens), P51452. recombinant VHR phosphatase, pNPP absorbance. inhibition, % at 13.3 µM. 290,000 compounds, 0.52% hits. AID 1654, 2009; in the data active = inhibition above about 50%
Target sequence (P51452 whole entry, looked up): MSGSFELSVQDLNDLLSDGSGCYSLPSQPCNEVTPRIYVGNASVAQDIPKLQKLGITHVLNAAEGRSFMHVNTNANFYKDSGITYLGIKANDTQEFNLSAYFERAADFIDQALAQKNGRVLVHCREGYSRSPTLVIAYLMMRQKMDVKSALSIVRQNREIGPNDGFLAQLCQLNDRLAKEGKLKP
CCHFV vOTU inh – CCHFV vOTU protease inhibitors, primary screen, biochemical, Pep-AMC substrate, fluorescence; inhibition, % at 11.5 µM; 370,000 compounds, 0.55% hits; Crimean-Congo hemorrhagic fever virus L polyprotein viral ovarian tumor (vOTU) protease …; in the data active = inhibition above about 30%; note: 0% = vehicle wells with enzyme and 100% = no enzyme wells
SARS 3CLpro inh-2 – confirmation of SARS coronavirus 3C-like protease inhibitors, retest, confirmation, biochemical | 380 compounds, 36% hits | inhibition, % at 6 µM | QFRET protease activity assay, 3CLpro | shares compounds with SARS 3CLpro inh-1; in the data active = inhibition above about 13%
The depositor's hits bear a star; · = no result given. Shown are actives, neighbours in structure and some others; about 1.3% of the full set was active somewhere.

SMILES	SSB-PriA inh	Mtb hypoxia rep	SARS 3CLpro inh-1	VHR inh abs	CCHFV vOTU inh	SARS 3CLpro inh-2
O=C(Nc1ccc2nsnc2c1)N1CCCCC1	-18.1	·	-0.7	28.3	6.3	·
O=C(OCC(=O)N1c2ccccc2Sc2ccccc21)c1cccnc1	-2.8	10.6	20.9*	9.9	10.8	22.3*
O=C(CSc1nnc(NC(=O)C2CC(=O)N(c3ccccc3)C2)s1)OCc1ccccc1 (stereo not given)	15.0	·	·	·	·	·
COC(=O)C1=C(C)NC(=S)NC1c1ccc(-c2ccccc2C(=O)OC)o1 (stereo not given)	1.8	4.1	13.1*	15.5	2.0	-5.0
Cc1ccccc1OC[C@@H](O)Cn1c(SCC(=O)c2ccccc2)nc2c1c(=O)n(C)c(=O)n2C	-12.0	·	·	·	·	·
CC(=O)n1cc(N(C(=O)CCl)c2ccc(Cl)cc2)c2ccccc21	-5.2	19.9	12.8*	29.0	·	34.6*
FC(F)(F)c1cc(CCN2CCNC[C@@H]2c2ccccc2)cc(C(F)(F)F)c1	-4.4	·	·	·	12.0	·
CC(C)(C)NC(=O)CSc1nnc(-c2ccco2)n1Cc1ccco1	-8.1	2.5	3.9	6.7	5.6	·
CN(C)c1ccc(-c2cc(O)c3ncccc3c2)cc1	42.8	·	·	·	9.3	·
Cn1cccc1C(CNC(=O)c1cccs1)N1CCc2ccccc2C1 (stereo not given)	6.0	·	·	·	·	·
Cc1ccc(CN2C(=O)CSc3ccc(C(=O)NCCN4CCOCC4)cc32)cc1	-7.7	·	18.6*	6.3	·	8.4
COc1ccc(S(=O)(=O)Nc2ccc(F)cc2)cc1N(C)S(=O)(=O)c1ccc(Cl)cc1	3.9	-3.3	17.0*	26.1	-9.5	-1.8
COc1ccc(/C(N)=N/OC(=O)CSc2ccccc2)cc1OC	·	·	12.7*	41.6	9.3	-1.2
O=C(O)c1ccc(CN(Cc2ccccc2)S(=O)(=O)c2ccc(Cl)cc2)cc1	9.7	11.9	12.7*	22.4	2.5	3.9
C[C@@H]1CC[C@H]2[C@@H](C)C(=O)O[C@@H]3O[C@@]4(C)CC[C@@H]1[C@]32OO4	-11.2	·	-2.2	16.5	-4.8	·
O=C(Cn1nnc2ccccc21)c1ccc(Br)cc1	-8.2	-6.0	57.2*	20.5	-12.9	54.7*
COc1cc(OC)c(OC)cc1/C=C1\Oc2cc(OCC(=O)N3Cc4ccccc4C[C@H]3C(=O)O)ccc2C1=O	-3.6	·	12.5*	20.6	·	4.1
CCOC(=O)C1CCN(C(=O)c2cccc(N3C(=O)NC4CC3(C)Oc3ccc(C)cc34)c2)CC1 (stereo not given)	7.5	1.9	-0.4	5.5	13.2	·
O=C1CC(N2CCN(C/C=C/c3ccccc3)CC2)C(=O)N1Cc1cccs1 (stereo not given)	-2.1	·	16.2*	17.0	2.6	-2.2
COc1ccc(CCNc2nccn(-c3ccccc3OC)c2=O)cc1OC	4.0	·	·	·	·	·
CCn1cc(C(=O)Nc2ccc(Br)cc2F)c(=O)c2ccc(C)nc21	-4.0	·	·	·	·	·
CC1CCC2C(=O)N(c3cc(Cl)ccc3OC(=O)c3ccco3)C(=O)C2C1 (stereo not given)	6.1	-5.9	45.9*	6.8	5.0	60.2*
COc1ccc(/C=N/NC(=O)Cn2nnc3ccccc32)cc1OC	·	·	12.5*	-13.2	6.2	16.5*
O=C(c1cccnc1)N1CCN(CC(F)(F)F)CC1	-12.0	·	·	·	·	·
Cc1ccc(CSc2cccc3cccnc23)cc1	31.1	·	·	·	·	·
CC(NC(=O)CCl)c1ccc(Cl)c(Cl)c1 (stereo not given)	-10.5	·	19.7*	6.3	-0.6	40.0*
O=C(/C=C/c1ccc(Cl)c([N+](=O)[O-])c1)NCc1cccnc1	-4.4	·	17.9*	·	2.3	18.5*
Cc1ccc(-n2ncc(C(=O)NCC3CCN(C4CCCC4)C3)c2C2CCN(C(=O)OC(C)(C)C)CC2)cc1 (stereo not given)	10.7	-19.1	5.8	17.7	-7.3	·
NC(=NOC(=O)CC1CCCCC1)c1ccc(Cl)cc1	-22.1	·	·	·	·	·
COc1ccccc1Cn1c(SCc2nc(-c3ccccc3Cl)no2)nc2ccccc2c1=O	-11.0	·	·	·	·	·
